Laboratory results published in PMC4552634, “A New Set of Chemical Starting Points with Plasmodium falciparum Transmission-Blocking Potential for Antimalarial Drug Discovery” (PLoS ONE, 2015).
The campaign covered roughly 13,000 compounds. About 3,200 (25%) showed an effect of 50% or more. This is one part of the list.

tested on: P. falciparum stage V gametocytes; parameters: BacTiter-Glo ATP luminescence viability of purified stage V gametocytes in 384-well plates, per cent inhibition versus DMSO; settings: 48 h, 5 µM; inhibitor

Structure (SMILES) | % Inhibition [%]
COc1ccc(CCCON2C(N)=NC(N)=NC2(C)C)cc1 [TCMDC-131693] | 15.23
Cc1cnn(-c2cccc(C(=O)NC3CCC(CCN4CCc5ccc(C#N)cc5CC4)CC3)c2)c1 (stereo not shown) [TCMDC-139818] | -20.34
COc1ccc(-c2ccc(NC(=O)c3ccc(Cl)cc3)cc2)cc1CN1CCC(O)CC1 [TCMDC-133337] | 0.3946
Cc1ccc(-c2nnc(Nc3ccc(C(=O)N4CCCCC4)cc3)c3ccccc23)cc1S(=O)(=O)NCC1CCCO1 (stereo not drawn) [TCMDC-125618] | 37.21
COc1ccc(NC(=O)Nc2ccc(-c3ccncc3)c(Cl)c2)cc1N1CCN(C)CC1 [TCMDC-139134] | -28.75
O=c1cc(NCCCNCc2cccc(I)c2)[nH]c2ccccc12 [TCMDC-139414] | -42.93
CC(=O)Nc1ccc(Cl)c(Cl)c1 [TCMDC-125481] | -1.69
CCN1CCN(CC(O)CNC(=O)Nc2ccc(Cl)cc2)CC1 (stereo not drawn) [TCMDC-134634] | 26.07
CCNc1cc(C(=O)N[C@@H](Cc2ccccc2)[C@H](O)CNC(C)CCCC(C)C)cc(N2CCCS2(=O)=O)c1 (stereo partly drawn) [TCMDC-138825] | 1.46
Cc1cccc2[nH]c(-c3cccc(-c4ccc(NC(=O)Nc5ccc6c(c5)OCO6)cc4)c3)nc12 [TCMDC-133163] | -27.37
CCOc1cc(N)c2nc3ccc([N+](=O)[O-])cc3cc2c1 [TCMDC-138134] | 64.78
Cc1ccc2c(NC(=O)Nc3ccc(N(C)C)cc3)cc(C)nc2c1 [TCMDC-140144] | -85.96
CN1CCN(CCCN(Cc2cccc(-c3ccc(CNC4CCCC4)cc3)c2)C(=O)CCC2CCCC2)CC1 [TCMDC-140750] | 98.64
OC(CNCc1ccccc1Oc1ccccc1)c1cccc(C(F)(F)F)c1 (stereo not drawn) [TCMDC-140397] | 30.17
CCOC(=O)c1ccc(NC(=O)Nc2ccc(-c3ccc(-c4nc5ccc(C(F)(F)F)cc5[nH]4)cc3)cc2)cc1 [TCMDC-133260] | 23.97
Cc1cccc2[nH]c(-c3cccc(-c4ccc(CN5CCN(CCO)CC5)cc4)c3)nc12 [TCMDC-133026] | 5.684
Cc1cccc2[nH]c(-c3cccc(-c4ccc(NC(=O)Cc5ccccn5)cc4)c3)nc12 [TCMDC-132178] | -17.95
CCc1ccc(C2CCN(CCCCNC(=O)c3ccc(NC(=O)c4ccc(Cl)cc4)cc3)CC2)c(OC)c1 [TCMDC-138377] | -11.09
c1csc(-c2ccc3c(c2)CC(NCc2c[nH]c4cnccc24)C3)c1 (stereo not shown) [TCMDC-134833] | 42.25
Oc1cccc(Nc2nc(NCc3ccccc3)c3ccccc3n2)c1 [TCMDC-125640] | 36.33
c1ccc(CN2CCC(NCc3ccc(-c4cccc(CNC5CCCC5)c4)cc3)CC2)cc1 [TCMDC-140491] | 106.1
CC(CN(C)C)C(=O)Nc1ccc(-c2ccc(-c3nc4ccccc4[nH]3)s2)cc1 (stereo not drawn) [TCMDC-137100] | 21.36
N#Cc1ccc(-c2ccc(OCC(O)CN3CCCN(C(=O)C(c4ccc5c(c4)OCO5)N4CCN(C/C=C/c5ccccc5)CC4)CC3)cc2)cc1 (stereo not drawn) [TCMDC-141496] | 18.87
O=C(NCc1ccccc1)c1ncn(CCCN2CCC(N3CCCC3)CC2)c1-c1ccc(Cl)c(Cl)c1 [TCMDC-135228] | 91.41
Cc1ccc(Cn2nc(Cl)c(N3CCCNCC3)cc2=O)cc1NC(=O)Nc1ccc(-c2ccccc2)cc1 [TCMDC-141697] | 91.1

Structure (SMILES) | % Inhibition [%]
CN(C)Cc1cccc(-c2ccc(NC(=O)c3ccc4c(=O)n(C5CCCCC5)cnc4c3)cc2)c1 [TCMDC-132367] | -36.18
COc1ccc(-c2nc(NC(=O)Cc3ccc4c(c3)OCCO4)sc2C)cc1 [TCMDC-124374] | 41.12
Oc1ccc(-c2cncc(NCc3ccc(F)c(F)c3)c2)cc1 [TCMDC-136668] | 23.22
CCCCC#Cc1cnc2nc(N)[nH]c(=O)c2n1 [TCMDC-137943] | 7.746
N#Cc1ccc(-c2ccc(C(=O)NCCCCN3CCC(c4ccc5c(c4OCC(N)=O)CCCC5)CC3)nc2)cc1 [TCMDC-135212] | 23.96
Cc1cc(N2CCN(C)CC2)nc2ccc(NC(=O)Cc3cccc(C(F)(F)F)c3)cc12 [TCMDC-123590] | 92.11
C=C1C(C(=O)OCC)=CN(CC)c2cc(O[C@H]3CCN(C(=O)OC(C)(C)C)C3)ccc21 [TCMDC-135646] | 47.67
COc1ccccc1Nc1nc(C)cc(NCc2ccc(-c3c(C)noc3C)cc2)n1 [TCMDC-133453] | 12.57
CO/C(=C\C=C\c1cc2cc(Cl)c(Cl)cc2[nH]1)C(=O)NCCN1CCCCC1 [TCMDC-139019] | 39.34
Cc1cc(Nc2ccc(C)c(Cl)c2)n2nc(C(F)(F)F)nc2n1 [TCMDC-124919] | -6.645
CC1=C(C(=O)Nc2cc3cn[nH]c3cc2F)C(c2ccc(Cl)c(NS(C)(=O)=O)c2)CC(=O)N1 (stereo not drawn) [TCMDC-136204] | 27.6
CCc1nc(N)nc(N)c1CCCOc1ccccc1Cl [TCMDC-137928] | -12.09
CCc1c(C(=O)NC2CCC(N3CCC(c4ccccc4C)CC3)CC2)[nH]c2ccc(Br)cc12 (stereo not shown) [TCMDC-133530] | -72.63
Cc1noc(C)c1-c1cccc(CNCc2cccc(-c3ccc(-c4nc5cc(C(F)(F)F)ccc5[nH]4)s3)c2)c1.O=C(O)C(F)(F)F [TCMDC-133055] | 0.7472
CN(C)CCCNc1nccc(N(C)c2ccc(NC(=O)Nc3cc(C(F)(F)F)ccc3F)cc2)n1 [TCMDC-141633] | 100.7
Cc1[nH]c2ccccc2c1C1=CCN(CCCCC2(C)C(=O)Nc3cccc(F)c32)CC1 (stereo not shown) [TCMDC-140942] | 52.59
Oc1ccc(CC2CCCN(c3nc(NCCCOc4ccccc4-c4ccccc4)nc(N4CCNCC4)n3)C2)cc1 (stereo not shown) [TCMDC-134279] | 106
Nc1c(C(=O)NCCCCN2CCN(c3nsc4ccccc34)CC2)sc2ccccc12 [TCMDC-137254] | -32.13
O=C(c1cc(OC(F)(F)F)ccc1O)N1CCN(c2ccccc2)CC1 [TCMDC-141127] | 10.35
CCOC(=O)c1ccc(NC(=O)N[C@@H](Cc2ccccc2)C(=O)NC2CCN(Cc3ccc(O)cc3)C2)cc1 (stereo partly shown) [TCMDC-140502] | -28.76
CCCNC(=O)c1cncc(-c2ccc(CNC(CC)c3ccccc3)cc2)c1 (stereo not drawn) [TCMDC-134238] | -1.576
CN(C)S(=O)(=O)n1ccc2c3c(N)nc(N)nc3ccc21 [TCMDC-137973] | -6.92
CN1CCN(CCCN(Cc2cccc(-c3cccc(CNC4CCCC4)c3)c2)C(=O)CCC2CCCC2)CC1 [TCMDC-140555] | 119.1
Cc1nc2ccccc2n1C1CC2CCC(C1)N2CCCC1(c2ccccc2)CCN(C(=O)OCc2ccccc2)CC1 (stereo not shown) [TCMDC-138708] | 52.65
CC(=O)N1N=C(c2ccc(Cl)cc2)Sc2c1nc(C1CCCCC1)n2C(C)=O [TCMDC-125191] | 45.01

Structure (SMILES) | % Inhibition [%]
CC1(C)N=C(N)N=C(N)N1OCCCOc1cccc(C(=O)O)c1 [TCMDC-124025] | 22.26
Clc1ccc(C2CCN(CCCOc3ccc4c(c3)CCNCC4)CC2)cc1 [TCMDC-141782] | 72
Cc1cc(N[C@@H](Cc2ccccc2)C(=O)NCCCOC(C)C)nc(NCCc2ccc(F)cc2)n1 [TCMDC-134866] | 73.24
CC(C)(C)c1ccc2nc(-c3ccc(C(=O)NC4CCN(Cc5ccccc5)CC4)s3)[nH]c2c1 [TCMDC-140514] | 58.98
O=C(Nc1ccccc1Cl)c1cc2ccccc2cc1O [TCMDC-123494] | 9.579
CCCCCCCN1CC[C@@H](CCC(O)c2ccnc3ccc(OC)cc23)[C@@H](CC)C1 (stereo partly shown) [TCMDC-138954] | 9.095
COc1cc2ccccc2cc1CCNCCCCNCCc1cc2ccccc2cc1OC [TCMDC-137944] | 108
Cc1cccc2[nH]c(-c3cccc(-c4ccc(NC(=O)C5CCCO5)cc4)c3)nc12 (stereo not shown) [TCMDC-136969] | -0.7596
O=C(NCCCN1CCOCC1)c1csc(Nc2ccc(Cl)c(Cl)c2)n1 [TCMDC-123719] | -63.94
COc1ccc(CN(C)C(=O)CCNS(=O)(=O)c2ccc3c(c2)OCCCO3)cc1F [TCMDC-125302] | 27.77
O=C(O)C(F)(F)F.c1cc(-c2ccc(CNCCc3ccncc3)cc2)cc(-c2nc3ccccc3[nH]2)c1 [TCMDC-132553] | 67.12
COc1ccc2ncc(C#N)c(CCN3C[C@H](CNCc4ccccc4)[C@H](O)C3)c2n1 [TCMDC-136369] | 48.08
CCCc1cc(NC2CCN(C)CC2)nc(Nc2cccc(OC)c2)n1 [TCMDC-134001] | 21.8
COc1ccccc1N1CCN(CCCCN(C(=O)Nc2cccc(Cl)c2)C(=O)Nc2cccc(Cl)c2)CC1 [TCMDC-131986] | -74.5
CC(C)[C@H](NC(=O)c1ccc(O)c(-c2ccc(Cl)c(Cl)c2)c1)C(=O)NCCN1CCCCC1 [TCMDC-140858] | 1.563
CSc1c(CNCCCNc2cc(=O)c3ccccc3[nH]2)[nH]c2ccccc12 [TCMDC-140648] | -17.76
CCC(CC)(Cc1ccccc1)NC(=O)[C@H](CC(C)C)Nc1ccc(C#N)c2ccccc12 [TCMDC-136625] | -7.489
N#Cc1ccc(C2CCN(CC[C@H](N)Cc3ccc(Cl)s3)CC2)cc1 [TCMDC-132358] | 63.71
O=C(Nc1cccc(CN2CCN(C(=O)c3cccc(F)c3)CC2)c1)c1cccs1 [TCMDC-136330] | 79.41
c1ccc(Oc2ccc(Nc3ccnc4cc(-c5csc(CNCCN6CCOCC6)n5)ccc34)cc2)cc1 [TCMDC-138407] | 5.088
O=C(Nc1ccc(Br)cc1)N(CCN1CCOCC1)CC(O)COCc1ccc(F)cc1 (stereo not shown) [TCMDC-141489] | 29.66
O=C(Nc1cccc(-c2ccc(-c3nc4ccc(C(F)(F)F)cc4[nH]3)cc2)c1)c1ccoc1 [TCMDC-136848] | -29.98
CN(C)CCOc1ccc2c(=O)cc(CCc3cccc(F)c3F)n(CC(=O)N(C)Cc3ccc(-c4ccc(C(F)(F)F)cc4)cc3)c2c1 [TCMDC-141375] | 124.4
